This is an account of results in the supplement of paper PMC13380429.

Structures are written as SMILES. A number with no mark means an inactive call.

The subject of this experiment is Vero E6 infected with SARS-CoV-2. Put plainly: SARS-CoV-2 infection rate relative to infected DMSO; higher = more infection, active = 60 or less. The settings on record: 24 h.
With `O=C1NC(=O)c2c1c1c3ccccc3[nH]c1c1[nH]c3ccccc3c21` [arcyriaflavin-a] (10 µM), the SARS-CoV-2 infection rate was 106%. As for `CCCNCCc1ccc(NS(=O)(=O)c2ccc(OC(F)(F)F)cc2)cc1` (10 µM), the figure is 110%; as for `Clc1ccc(COC(Cn2ccnc2)c2ccc(Cl)cc2Cl)cc1` (stereo not given) [econazole] (10 µM), 101%; as for `Cc1cc(C(C#N)c2ccc(Cl)cc2)c(Cl)cc1NC(=O)c1cc(I)cc(I)c1O` (stereo not given) [closantel] (10 µM), 91.5%. Regarding `COc1cc(C[C@@H]2NCCc3cc(O)c(O)cc32)cc(OC)c1OC` [trimethoquinol] (10 µM), the SARS-CoV-2 infection rate was 99.5%. As for `CN1C(CSCC(F)(F)F)Nc2cc(Cl)c(S(N)(=O)=O)cc2S1(=O)=O` (stereo not given) [polythiazide] (10 µM), the figure is 100%; as for `COc1cc2c(cc1OC)CN(CCc1ccc(NC(=O)c3cc(OC)c(OC)cc3NC(=O)c3cnc4ccccc4c3)cc1)CC2` [tariquidar] (10 µM), 108%; as for `C[C@@H]1COCCN1c1cc(C2([S@](C)(=N)=O)CC2)nc(-c2ccnc3[nH]ccc23)n1` (0.833333 µM), 90%. Regarding `CCOCCOc1ccccc1C(N)=O` [etosalamide] (10 µM), the SARS-CoV-2 infection rate is 104%. In the case of `O=C(Nc1cccc(Cl)c1)c1ccccn1` (10 µM), the SARS-CoV-2 infection rate was 106%. As for `CC1(C)O[C@@H]2C[C@H]3[C@@H]4C[C@H](F)C5=CC(=O)C=C[C@]5(C)[C@H]4[C@@H](O)C[C@]3(C)[C@]2(C(=O)CO)O1` [flunisolide] (10 µM), the figure is 109%; as for `COc1cc2c(cc1OC)CN(CCc1ccc(NC(=O)c3cccc4c(=O)c5cccc(OC)c5[nH]c34)cc1)CC2` [elacridar] (10 µM), 102%; as for `N#Cc1ccnc(N2C(=O)CC[C@H]2C(=O)N(c2cncc(F)c2)[C@H](C(=O)NC2CC(F)(F)C2)c2ccccc2Cl)c1` [ivosidenib] (10 µM), 91.5%. Take `CC(N)CCCC(C)(C)O` (stereo not given) [heptaminol] (10 µM): the SARS-CoV-2 infection rate is 111%. With `O=[N+]([O-])c1ccc(O)c([N+](=O)[O-])c1` [2,4-dinitrophenol] (10 µM), the SARS-CoV-2 infection rate was 97.5%. On to `CC(=O)OC[C@H]1O[C@@H]([S-])[C@H](OC(C)=O)[C@@H](OC(C)=O)[C@@H]1OC(C)=O.CCP(CC)CC.[Au+]` [auranofin] (0.833333 µM), for which the SARS-CoV-2 infection rate is 79%. As for `CC(C)(O)CC[C@@H](O)[C@](C)(O)[C@H]1CC[C@@]2(O)C3=CC(=O)[C@@H]4C[C@@H](O)[C@@H](O)C[C@]4(C)[C@H]3CC[C@]12C` [20-hydroxyecdysone] (10 µM), the figure is 108%; as for `Cc1cccc(Oc2nc3c(C)cccn3c(=O)c2/C=C(\C#N)c2nc3ccccc3s2)c1` (10 µM), 106%. Consider `CC(C)(C)C(=O)OCC(=O)[C@H]1CC[C@H]2[C@@H]3CCC4=CC(=O)CC[C@]4(C)[C@H]3CC[C@]12C` [desoxycorticosterone-pivalate] (10 µM), for which the SARS-CoV-2 infection rate is 106%. Turning to `CCS(=O)(=O)N1CC(CC#N)(n2cc(-c3ncnc4[nH]ccc34)cn2)C1` [baricitinib] (10 µM), the SARS-CoV-2 infection rate was 112%. As for `Nc1nccc(/C=C/c2ccccc2)n1` (10 µM), the figure is 93%; as for `O=C(O)c1ccccc1O` [salicylic-acid] (10 µM), 107%; as for `COc1ccc2[nH]cc(C3=CCNCC3)c2c1` (10 µM), 104%. As for `Cc1cn(-c2cc(NC(=O)c3ccc(C)c(Nc4nccc(-c5cccnc5)n4)c3)cc(C(F)(F)F)c2)cn1` [nilotinib] (10 µM), the figure is 96.5%. `Nc1ncnc2c1ncn2[C@@H]1O[C@H](COP(=O)(O)OP(=O)(O)OP(=O)(O)O)[C@@H](O)[C@H]1O` (10 µM): the SARS-CoV-2 infection rate is 99.5%. For the compound `CN(C(=O)c1c(O)c2ccccc2n(C)c1=O)c1ccccc1` [roquinimex] (10 µM), the SARS-CoV-2 infection rate is 94.5%. With `CCC(CC)C(c1ccc(Nc2nc3ccccc3s2)cc1)n1cncn1` (stereo not given) [talarozole] (10 µM), the SARS-CoV-2 infection rate is 74.5%. As for `CC(CNC1CCCCC1)OC(=O)c1ccccc1` (stereo not given) [hexylcaine] (10 µM), the SARS-CoV-2 infection rate is 112%.

Consider `N=C(C[C@@H](O)COc1ccccc1-c1ccccc1)N1CCCCC1` (10 µM), for which the SARS-CoV-2 infection rate was 104%. In the case of `O=C1c2ccc(Nc3ccc(F)cc3F)cc2CCc2ccc(OC[C@H](O)CO)cc21` [skepinone-L] (10 µM), the SARS-CoV-2 infection rate is 113%.

For `CN(C)NC(=O)CCC(=O)O` [daminozide] (10 µM), the SARS-CoV-2 infection rate is 95%.

Consider `CCCCc1cc2ccccc2c(OCCN(C)C)n1` [dimethisoquin] (10 µM), for which the SARS-CoV-2 infection rate was 71.5%. As for `O=C1C(=O)N(Cc2ccc(Cl)c(Cl)c2)c2ccccc21` [apoptosis-activator-II] (10 µM), the SARS-CoV-2 infection rate was 104%.

Regarding `CC1=C(C(=O)O)N2C(=O)[C@@H](NC(=O)[C@H](N)c3ccccc3)[C@H]2SC1` [cephalexin] (10 µM), the SARS-CoV-2 infection rate was 112%. For `CN1C2CCC1CC(OC(c1ccccc1)c1ccc(Cl)cc1)C2` (stereo not given) (0.833333 µM), the SARS-CoV-2 infection rate is 98.5%. On to `CCCNC(C)C(=O)Nc1ccccc1C` (stereo not given) [prilocaine] (10 µM), for which the SARS-CoV-2 infection rate is 112%. As for `N[C@@H](C[C@@H](F)C(=O)O)C(=O)O` (10 µM), the figure is 110%; as for `c1cc(-c2cnn3cc(-c4ccc(N5CCNCC5)cc4)cnc23)c2cccnc2c1` (0.833333 µM), 103%; as for `C[C@H]1[C@H](NC(=O)/C(=N\OC(C)(C)C(=O)O)c2csc(N)n2)C(=O)N1S(=O)(=O)O` [aztreonam] (10 µM), 94%. On to `N[C@@H](C(=O)O)[C@@H](OCc1ccccc1)C(=O)O.N[C@H](C(=O)O)[C@H](OCc1ccccc1)C(=O)O` (10 µM), for which the SARS-CoV-2 infection rate was 106%.
